Laboratory results taken from PubChem BioAssay (NCATS).
Several values for one entry are separate records, joined by “and”; a condition that tells them apart may be missing. Identical values can stand only once. Unmarked numbers belong to inactive results. Inconclusive results are not listed. Entries that show only a call come without a potency. Activity calls are given as the source filed them. Unless noted, calls come from the whole dose curve; as a rule, active = well fitted curve in the direction sought with a large enough effect; inconclusive = small, poorly fitted or top-dose-only effect, or another doubt; inactive = no such curve, though single readings can be large; an effect the other way counts as inactive or inconclusive.

Key:
[1] = qHTS assay for measurement of the activity of small molecule inhibitors on Zika virus induced Caspase-3 activity in human iPSC derived neural progenitor cells (hNPCs) (AID 1224857); note: nearly all actives have a fitted effect of over 65% in size
Outline: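 Cells were plated at 350 per well and grown 16 to 20 hours. Compound pretreatment lasted one hour, after which ZIKV (2 FFU/cell) was added for 6 hours. Percent inhibition was normalized between uninfected and infected controls.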

[2] = qHTS assay for measurement of the activity of small molecule inhibitors on Zika virus induced Caspase-3 activity in human astrocytoma cells (AID 1224859)
Outline: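 Percent inhibition of virus-induced caspase-3/7 signal is calculated against uninfected and ZIKV-infected control cells. Cells are SNB-19, infected at 2 FFU/cell for 6 h after 1 h compound exposure.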

[3] = qHTS Assay for Identifying Gametocytocidal Compounds (AID 743244);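 note: actives lower the fluorescent signal which means gametocytes are killed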; conditions: P. falciparum 3D7 stage III-V gametocytes, alamarBlue, 72 h; max response: stronger effect = lower value
Outline: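 3D7 gametocytes, stages III–V, 20,000/well; cpd 72 h, 37 °C/5% CO2; + alamarBlue 24 h; fluor. Ex 525/Em 598.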

[4] = qHTS assay for small molecule antagonists of the retinoid-related orphan receptor gamma (ROR-gamma) signaling pathway - cell viability counter screen (AID 720652; active = well fitted curve in the direction sought with a large enough effect in the repeat runs; an effect the other way counts as inactive or inconclusive;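 note: CHO reporter cells with doxycycline-induced ROR-gamma expression; series mostly up to about 92 µM; compound exposure lasted 16 hr before ATP read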)
Outline: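 Steps: seed CHO cells bearing TET-inducible ROR and ROR response element-luciferase; rest 5 hr at 37 C; add compound, then doxycycline; incubate 16 hr; add CellTiter-Glo and read luminescence as ATP-based viability.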

[5] = qHTS assay for cell viability of the p53RE-bla HCT-116 cell line (AID 743292); note: nearly all actives have a fitted effect of over 55% in size
Outline: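 After plating at 4,000 cells per well and a 5 h rest at 37 C, HCT-116 cells carrying p53RE-bla received test chemicals in DMSO. Sixteen hours later at 37 C, CellTiter-Glo was added and luminescence recorded following 30 min at room temperature.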

SMILES | Potency [1] | outcome [2] | max response [3] | outcome [4] | outcome [5]
CCC1NC(=O)c2cc(S(N)(=O)=O)c(Cl)cc2N1 (configuration not stated) | inactive | inactive | – | – | –
CCN(CC)CCOC(=O)C1(c2ccccc2)CCCC1 | inactive | inactive | – | – | –
C#C[C@]1(O)CC[C@H]2[C@@H]3CCC4=CC(=O)CC[C@@H]4[C@H]3CC[C@@]21CC | inactive | inactive | – | – | –
CC1=C(C(=O)O)N2C(=O)[C@@H](NC(=O)[C@H](N)c3ccccc3)[C@H]2SC1 | inactive | inactive | – | – | –
Cc1cccc(C)c1NC(=O)CN1CCCCCC1 | inactive | inactive | 3.55% | – | –
O=C(O)CCc1nc2ccccc2[nH]1 | inactive | inactive | 8.17% | – | –
CN(C)CCN1C(=O)c2ccccc2N(C)c2ccccc21 | inactive | inactive | -0.0527% | – | –
CCN(CC)CCNC(=O)c1cc(Br)c(N)cc1OC | inactive | inactive | -8.23% | – | –
CCc1cc(Cl)c(OC)c(C(=O)NC[C@@H]2CCCN2CC)c1O | inactive | inactive | -8.19% and -10.7% and 19.5% | – | –
OCc1ccccn1 | inactive | inactive | -7.21% | – | –
CC(C)(C)NCC(O)COc1cccc2c1C[C@H](O)[C@H](O)C2 (some centres not stated) | inactive | inactive | -0.0039% | – | –
Oc1ccc(Cl)cc1Cc1cc(Cl)ccc1O | inactive | inactive | 0.972% | inactive | inactive
CN(Cc1ccc(C(C)(C)C)cc1)Cc1cccc2ccccc12 | inactive | inactive | 18.1% and -10.3% | – | –
